Mtb hypoxia rep: PubChem AID 1159583; 300,000 tested, 0.1% active; M. tuberculosis hypoxia-regulated fluorescent reporter, fluorescence; fluorescence inhibition, % (no concentration beside the values); in the data active = fluorescence inhibition mostly above about 23%, no sharp cut-off; inactive = mostly below about 17%
RN4220 kill: growth inhibition of S. aureus RN4220, primary screen, OD600; inhibition, % (no concentration beside the values); 16 h; 330,000 tested, 0.33% active; AID 1259311, 2017; in the data active = inhibition above about 85%
ugtP null kill: growth inhibition of ugtP-null S. aureus, primary screen, RN4220 ugtP deletion, OD600. 16 h. growth inhibition, % (concentration not given with the values). 330,000 tested, 0.54% active; in the data active = growth inhibition above about 68%
MazF activator: activators of E. coli MazEF toxin-antitoxin RNase, primary screen, biochemical, fluorescence, uHTS; FAM/BHQ RNA-DNA oligo cleavage fluorescence, 5 h; activation, % at 20 µM; 350,000 tested, 0.32% active; in the data active = activation above about 50%
Target sequence (P0AE70 whole entry, looked up): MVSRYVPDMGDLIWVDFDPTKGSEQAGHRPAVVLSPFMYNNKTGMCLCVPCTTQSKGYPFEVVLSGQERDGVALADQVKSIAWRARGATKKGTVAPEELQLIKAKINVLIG
PfHsp40 yeast: rescue of yeast from PfHsp40 toxicity, primary screen, S. cerevisiae, ATP luminescence; 340,000 tested, 0.68% active; growth rescue, % at 12.5 µM; S. cerevisiae expressing PfHsp40, growth rescue; AID 504582, 2011; in the data active = growth rescue above about 28%, passing the limit was not always enough;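 also: yeast W303a lacking pdr1 and pdr3 grown in galactose medium; growth measured after three days at 30 °C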
TcdB inh: TcdB glycohydrolase inhibitors, primary screen, biochemical, single point, plate reader. Toxin B (Clostridioides difficile), P18177. 350,000 tested, 0.24% active. inhibition, % at 9.99 µM. TcdB glycohydrolase enzymatic assay; in the data active = inhibition above about 10%
A number is an active result; i = inactive; nt = not tested or not shown. Sampled rows, rich in hits. Any-hit rate of the full collection: about 1.3%.

SMILES	Mtb hypoxia rep	RN4220 kill	ugtP null kill	MazF activator	PfHsp40 yeast	TcdB inh
Nc1nc(SCc2ccc(Cl)cc2Cl)ns1	i	i	i	i	i	nt
Cc1cc(/C=N/n2cnnc2)c(C)n1-c1ccc(OCc2ccc(Cl)cc2Cl)cc1	nt	nt	nt	i	i	nt
COc1ccc(-c2ccc3c(=O)cc(-c4ccsc4)oc3c2)cn1	i	i	i	69.6	i	i
CCOC(=O)c1c(C)[nH]c(C(=O)NN=Cc2ccc(Br)cc2)c1C	i	i	i	nt	nt	nt
COc1cccc(NC=C2C(=O)OC3(CCCCC3)OC2=O)c1	i	i	i	i	314	nt
O=C(NCCc1ccccc1)c1ccc2c(=O)[nH]c3c(C(=O)NCC4CCCO4)sc(=S)n3c2c1 (configuration not stated)	nt	nt	nt	i	i	i
COC(=O)Cn1c2nc3ccccc3nc2c2cccc(C)c21	i	i	i	i	i	i
COc1cccc(-c2ccc3c(c2)[C@@H]2[C@@H](CCN2C(=O)c2cnccn2)[C@@H](CO)N3)c1	nt	nt	nt	nt	nt	i
CC1=C(C(=O)Nc2ccccc2)C(c2coc3ccccc3c2=O)C2=C(CCCC2=O)N1 (configuration not stated)	i	i	i	i	i	i
O=C1C=C(Nc2ccccc2O)c2ccccc2C1=O	i	i	i	i	74	i
COc1ccc(C(=O)NCC2(c3ccc(OC)c(OC)c3)CCCC2)cc1OC	nt	nt	nt	i	nt	i
C[C@@H]1CN([C@H](C)CO)C(=O)c2cc(C#Cc3cccnc3)cnc2O[C@H]1CN(C)S(=O)(=O)c1ccccc1F	nt	nt	nt	nt	nt	i
COC(OC)c1ccnc(-c2ccc(OC(C)=O)cc2)n1	i	i	i	i	52	i
CN1C(=CC=NNC(=O)c2ccccc2Br)C(C)(C)c2ccccc21	i	i	88	nt	nt	nt
COc1cccc(C(=O)C(C#N)=NNc2cccc(-c3ccnc(C)n3)c2)c1	i	i	i	nt	nt	nt
O=C(Nc1cc(F)ccc1F)N1C[C@@H]2[C@H](c3ccccc31)[C@@H](CO)N2C(=O)c1ccccc1	nt	nt	nt	nt	nt	i
COc1cc(NC(=O)c2cc3ccccc3cc2O)c(OC)cc1Cl	i	i	i	i	i	i
O=C(COC(=O)c1ccccc1O)NC1CCCc2ccccc21 (configuration not stated)	33	i	i	i	i	i
Cc1nn(-c2ccccc2)c(Cl)c1/C=C1\SC(=S)NC1=O	i	100	99	i	i	nt
Cc1ccccc1-n1c(SCC(N)=O)nc2sc(-c3ccccc3)cc2c1=O	i	i	i	i	i	nt
c1ccc(-c2ccccc2-c2nc(-c3ccncc3)no2)cc1	nt	i	i	i	32	nt
O=C(NC1CCCCC1)c1sc(=S)n2c1[nH]c(=O)c1ccccc12	i	100	100	i	i	nt
Cc1ccc(CN(C)C(=O)c2cccc(S(=O)(=O)N3CCc4ccccc43)c2)cc1	i	i	i	i	i	i
CCOc1ccc(NC(=O)CSc2ccc(-c3ccccn3)nn2)cc1	i	i	i	i	i	nt
CCCNC(=O)[C@@H]1[C@@H](CO)[C@@H]2Cn3c(ccc(-c4ccc(F)cc4)c3=O)[C@@H]2N1CC1CC1	nt	nt	nt	nt	nt	i
SMILES	Mtb hypoxia rep	RN4220 kill	ugtP null kill	MazF activator	PfHsp40 yeast	TcdB inh
COc1ccc2c3c(n(C)c2c1)[C@H](CO)N(C(=O)C1CC1)CC31CCN(C(=O)Nc2cccc(F)c2)CC1	nt	nt	nt	nt	nt	i
CCN(CC)S(=O)(=O)c1ccc(NC(=S)NC(=O)CC(C)C)cc1	i	i	89	i	i	i
COc1ccc(C(NC(C)=O)c2ccc3cccnc3c2O)c(OC)c1 (configuration not stated)	nt	i	i	i	i	nt
COc1ccc(C)c2sc(NC(=O)c3cccc(N4C(=O)CCC4=O)c3)nc12	i	i	i	i	i	i
O=C(NNC(=O)c1cc2ccccc2cc1O)Nc1ccc(Br)cc1	i	i	i	i	36	i
Cc1noc(C)c1NC(=O)N(C)C[C@@H]1Oc2ccc(NC(=O)Nc3ccccc3)cc2CC(=O)N([C@H](C)CO)C[C@@H]1C	nt	nt	nt	nt	nt	i
Cc1ccc2nc(Cl)c3nnnn3c2c1	nt	nt	nt	i	85	nt
O=C(N=c1ccn(-c2nc3ccccc3nc2NS(=O)(=O)c2ccccc2)cc1)c1cccs1	i	i	i	413	i	i
CC(C)COc1ccc(C2NC(=O)NC2=O)cc1 (configuration not stated)	i	i	i	i	i	nt
CCOC(=O)C(C)/C(C)=N/NC(=O)c1cc2ccccc2cc1O (configuration not stated)	nt	nt	nt	i	156	i
CCn1c(C)c(C(C)=O)c(N2CCN(c3cccc(Cl)c3)CC2)nc1=S	nt	i	i	i	i	nt
COc1cccc(C(=O)COC(=O)c2ccc(NC(=O)c3ccccc3)cc2)c1	nt	i	i	i	i	22
C[C@H](CO)N1C[C@H](C)[C@@H](CN(C)C(=O)c2cnccn2)Oc2cc(C3=CCCC3)ccc2S1(=O)=O	nt	nt	nt	nt	nt	i
CC1CCC(C(C)C)C(OC(=O)Cn2c(COc3ccccc3)[n+](C)c3ccccc32)C1 (configuration not stated)	nt	101	100	i	i	i
COc1ccc(C(=O)NCC(=O)NN=C(C)Cc2ccccc2)cc1	i	i	i	nt	nt	nt
Nc1cc2c3ccccc3ccc2c2ccccc12	i	i	i	i	249	i
COc1ccc(C=NNC(=O)c2cccc([N+](=O)[O-])c2)cc1OS(=O)(=O)c1ccccc1	i	i	i	nt	nt	nt
CCOC(=O)C1SC2(C(F)F)CC1(O)c1c(c(OC)c3occc3c1OC)O2 (configuration not stated)	i	i	i	i	38	nt
O=C(Cc1n[nH]c(=O)[nH]c1=O)NN=Cc1cccc(O)c1	i	i	i	nt	nt	nt
CN(C[C@H]1[C@H](c2ccccc2)[C@@H](CO)N1CC1CC1)C(=O)c1ccccc1	nt	nt	nt	nt	nt	i
Cc1ccc(-n2ncc3c2CC(C)(C)CC3NC(=O)c2c(C)noc2C)cc1 (configuration not stated)	i	i	i	i	91	i
CC12CCC(CC1=NNC(=O)COc1ccccc1Cl)C2(C)C (configuration not stated)	i	i	i	nt	nt	nt
CCC(=NNC(=O)c1ccccc1O)c1c(C)[nH]n(-c2ccccc2)c1=O	i	93	98	nt	nt	nt
CSc1ccc(CN(C)CC(=O)Nc2ccc(C)cc2Br)cc1	i	i	90	i	i	nt
CC(=O)OCC1OC(ON=CC(C)C(OCc2ccccc2)C(C)C)C(OC(C)=O)C(OC(C)=O)C1OC(C)=O (configuration not stated)	i	i	i	nt	nt	nt
SMILES	Mtb hypoxia rep	RN4220 kill	ugtP null kill	MazF activator	PfHsp40 yeast	TcdB inh
COc1cc2cc(C(=O)N3CC(COS(C)(=O)=O)c4ccc(O)cc43)[nH]c2c(OC)c1OC (configuration not stated)	nt	nt	nt	i	63	nt
Cc1nc(-c2ccccn2)nc(SCC(=O)c2ccc(F)cc2)c1Cl	i	i	i	i	i	12
Cc1cccc(C)c1OC(=O)Cc1ccccc1	i	i	i	i	i	i
C[C@@H]1CCCCCCCCC(=O)OCCN[C@H](C)CCCCCCCCC(=O)OCCN[C@H](C)CCCCCCCCC(=O)OCCN1	nt	nt	nt	i	41	nt
O=C(Oc1c(Cl)cc(Cl)c2cccnc12)c1ccco1	i	99	98	i	i	nt
Cc1ccc2cc3c(N)c(C(=O)Nc4c(C)[nH]c(=O)[nH]c4=O)sc3nc2c1	nt	nt	nt	205	i	nt
COc1ccc2c3c([nH]c2c1)[C@H](CO)N(C(=O)Nc1ccc(F)cc1)CC31CN(Cc2nccs2)C1	nt	nt	nt	nt	nt	i

Bioassay records deposited in PubChem BioAssay by several laboratories.
